Bioassay records from PubChem BioAssay.
FMDV antiviral = antivirals against foot and mouth disease virus; FMDV antiviral cell-based qHTS; Potency, µM (titrated, usually from 57.9 µM), inactives show top-dose activity change, negative = inhibition, most hits filed as inhibitors; actives 1.2% (n = 410,000); AID 1159524; calls by dose curve; tested in HEK293T cells; further: read-out not given here; potency means the concentration at half of the fitted maximal effect; nearly all actives have a fitted effect of over 45% in size
Vaccinia Venus = inhibitors of vaccinia virus (Venus reporter) | Vaccinia virus Venus reporter expression, fluorescence | actives 0.46% (n = 330,000) | Potency, µM (doses to about 36.5 µM), for the others: at the top dose activity change, negative = inhibition, hits mostly inhibitors | AID 720580; calls by dose curve; tested in A549 cells; further: potency means the concentration at half of the fitted maximal effect; nearly all actives have a fitted effect of over 30% in size
Sm TGR inh = inhibitors of Schistosoma mansoni thioredoxin glutathione reductase; Q962Y6; purified TGR, DTNB reduction, TNB absorbance 405 nm; Potency, µM (highest dose often 114 µM), for inactives: at the top dose activity change, negative = inhibition, usual class: inhibitors; actives 3% (n = 360,000); further: potency means the concentration at half of the fitted maximal effect; nearly all actives have a fitted effect of over 60% in size
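TGR 20 nM + NADPH 100 uM (dispensed conc.), cpd preinc 15 min RT; start with NADPH (500 uM addition) then DTNB (15 mM addition). Kinetic TNB absorbance, 405 nm filter. Four-parameter Hill fit across titration.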
Vaccinia mCherry = inhibitors of vaccinia virus infection (mCherry reporter signal); Vaccinia virus mCherry reporter infection, fluorescence; Potency, µM (top dose mostly 36.5 µM), for inactives: top-dose activity change, negative = inhibition, hits mostly inhibitors; actives 0.63% (n = 310,000); calls by dose curve; tested in A549 cells; further: potency means the concentration at half of the fitted maximal effect; nearly all actives have a fitted effect of over 35% in size
HCMV antiviral = blocks human cytomegalovirus replication. HFF cells, HCMV-luciferase reporter, 72 h; stronger effect = lower value. activity change, negative = inhibition, % at 57.5 µM. actives 4.5% (n = 410,000). AID 1259415; in the data active means activity change below about -60%; inconclusive means no clear call, values can overlap the other calls; inactive means above about -39%
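Inhibition of viral replication was scored as loss of reporter luminescence in HFFs infected with HCMV-luciferase (MOI 1 PFU/cell) for 72 h; compounds tested at 2 doses, normalized to buffer and Salinomycin controls.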
HCV inhibitor = HCV inhibition; Huh7.5.1 HCVcc-Cre infection, luciferase reporter, 44 h; Potency, µM (titrated, usually from 41.8 µM), for the others: at the top dose activity change, negative = inhibition, actives largely listed as inhibitors; actives 3.4% (n = 340,000); AID 651820; further: potency means the concentration at half of the fitted maximal effect
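HCVcc-Cre virus at an moi near 0.5 was added right after compound to cells cultured 4 h from seeding (1,000 cells/well). Luciferase activity was determined 44 h later, 15 min after substrate addition at RT.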
* = called active by the depositor; i = inactive; u = inconclusive; x = no result given; ! = a repeat was not active; [ ] = another dose, or the depositor's remark. Hits are enriched below; roughly 9.3% of the tested compounds scored in any of these assays. Unless noted, the call rests on the fitted dose curve; in most records, active means well fitted curve in the direction sought with a large enough effect; inconclusive means small, poorly fitted or top-dose-only effect, or another doubt; inactive means no such curve, though single readings can be large; an effect the other way counts as inactive or inconclusive. On the % scale 0 is the no-effect control and ±100 the full control effect.

SMILES	FMDV antiviral	Vaccinia Venus	Sm TGR inh	Vaccinia mCherry	HCMV antiviral	HCV inhibitor
Cc1[nH]c2ccccc2c1C(c1ccncc1)N1CCN(c2ccc(F)cc2)CC1 (stereo unspecified)	0%	-8%	8.9µM*	-26%	20	2%
COc1ccc(NCc2cccn2-c2nnc(N3CCCCC3)s2)cc1OC	-13%	-2%	45µM*	-3%	-8	x
COC(=O)c1ccccc1NC(=O)CNC(=O)c1ccco1	-19%	-5%	-5%	x	-72*	0%
O=C1CC(c2ccccc2)CC(O)=C1C=Nc1cccc(Cl)c1 (stereo unspecified)	-2%	-12%	-14%	-10%	-33	2%
COc1cc(CN2CC(=O)N(c3cc(Cl)ccc3C)C2=S)cc(OC)c1OC	u	x	-2%	x	-31	-23%
CC1CN(CCCSc2ccc(Cl)cc2)CC(C)O1 (stereo unspecified)	-22%	-19%	4%	-8%	-3	13µM*
COc1ccc(Nc2nnc(-c3ccc(C)c(S(=O)(=O)NCc4nc5ccccc5[nH]4)c3)c3ccccc23)cc1	42%	u	-4%	u	-95*	x
CCOCc1cc(CN2CCN(c3ccccc3OC)CC2)c(O)c2ncccc12	0%	-28%	u	13µM*	-98*	x
Cc1ccc(NC(=O)CCC(=O)N2Cc3ccccc3Oc3ncccc32)cc1F	-13%	-6%	-6%	2%	2	x
CCOc1ccc(C(=O)Nc2cccc(NC(=O)c3ccc(Cl)cc3Cl)c2)cc1	6%	u	-1%	u	14	x
CC(C)NC(=O)NC1C2CC3CC(C2)CC1C3 (stereo unspecified)	-3%	-11%	89µM*	x	0	20%
O=c1[nH]c2ccc(NCc3ccccc3OCc3ccc(Cl)cc3)cc2[nH]1	u	x	u	x	-73*	u
COc1ccc(-c2nnc(SCC(=O)Nc3ccc(C)cc3)n2C)cc1	x	-16%	0%	-5%	-2	-14%
COc1ccccc1CNC(=O)CCC1N=C2c3ccccc3N=C(SCc3ccc(Cl)cc3)N2C1=O (stereo unspecified)	24%	u	5%	u	-17	x
C[C@H](CO)N1C[C@H](C)[C@H](CN(C)S(=O)(=O)c2cn(C)cn2)Oc2ccc(NC(=O)Nc3ccc(C(F)(F)F)cc3)cc2CC1=O	0%	-27%	x	i	u	-13%
CC1CCN(C(=O)C(C)OC(=O)c2ccc(S(C)(=O)=O)c([N+](=O)[O-])c2)CC1 (stereo unspecified)	x	-19%	x	-16%	x	x
CC(=O)CC(=O)NC1C2CC3CC(C2)CC1C3 (stereo unspecified)	3%	-7%	u	i	72	4%
Cc1ccc(-c2nnc(Nc3ccc(C(N)=O)cc3)c3ccccc23)cc1S(=O)(=O)N1CCCCC1	-20%	-16%	-16%	-14%	-33	x
COc1cc(/C=C/C(=O)OCC(=O)c2ccc(OC(F)F)cc2)ccc1O	32µM*	-7%	x	-19%	-37	10µM*
COc1ccccc1N1CCN(Cc2ccc(Br)s2)CC1	u	x	-6%	x	-81*	-12%
CCOC(=O)CC1=C(C(=O)OCC)C(c2ccncc2)C(C#N)=C(N)O1 (stereo unspecified)	-18%	-10%	-26%	-6%	17	11%
Cc1cc(S(=O)(=O)c2ccc(Cl)cc2)nc(S(=O)(=O)c2ccc(Cl)cc2)c1C#N	28µM*	11µM*	x	11µM*	-98*	x
COC(=O)c1sc2ncccc2c1OCc1c(Cl)cccc1Cl	-19%	x	18%	x	-22	13%
O=C(c1ccc(C(F)(F)F)cc1)C1CCCN(C(=O)Cn2cnnn2)C1 (stereo unspecified)	-4%	x	-19%	x	-22	24%
Cc1ccc(-c2nnc(Nc3cccc(O)c3)c3ccccc23)cc1S(=O)(=O)N1CCOCC1	-48%	-28%	7%	-20%	-61*	x
SMILES	FMDV antiviral	Vaccinia Venus	Sm TGR inh	Vaccinia mCherry	HCMV antiviral	HCV inhibitor
COC(=O)c1ccc(NC(=S)NC2CC(C)(C)NC(C)(C)C2)cc1	-15%	-19%	-14%	i	-30	u
Cc1ccc2nc(N=C(N)N)nc(C)c2c1	u	-20%	5%	i	-89*	7.1µM*
COc1ccc(/C(O)=C2\C(=O)C(=O)N(CCCN(C)C)C2c2ccccc2F)cc1Cl (stereo unspecified)	x	x	-1%[11.4 µM]	x	x	x
Cc1cccc(NC(=O)C[n+]2ccc(N(C)C)cc2)c1	-15%	x	26%	x	u	-3%
O=C(CCCN1C(=O)/C(=C/c2cccs2)SC1=S)Nc1ccccn1	0%	2%	11%	-22%	-98*	11%
Nc1ncnc(N)c1NC(=O)c1ccccc1	x	x	x	x	-101*	x
N#Cc1cccc(NC(=O)C2CCN(c3nc(-c4ccc(Cl)cc4)no3)CC2)c1	25µM*	-12%[7.34 µM]	19%	-12%[7.34 µM]	u	x
COc1ccc2c(Sc3ccc(Cl)cc3)c(C(=O)N3CCCCC3)[nH]c2c1	70%	-15%	-11%	-10%	-101*	x
O=C(NNC(=O)c1cccs1)c1ccccc1	27%	-11%	8%	i	-7	7%
OC1(C#CCN2CCCC2)CCCCC1	4%	x	-10%	x	6	5%
N#CCC(=O)N/N=C/c1cc(-c2ccccc2)n(-c2ccc(Cl)cc2)c1-c1ccccc1	25µM*	-2%	1%	-18%	u	u
CC(=O)C12CCCCC1CC1C3CC(C)C4(O)CC(=O)CCC4(C)C3CCC12C (stereo unspecified)	-28%	x	2%	x	6	-13%
O=C(Nc1ccc2c(c1)OCO2)c1csc([C@H]2C[C@H](O)[C@@H](CO)O2)n1	-3%	-5%	x	38%	-97*	x
Oc1c(Cl)cc(Cl)c2c1NCCC2	-17%	-16%	1µM*	-23%	11	u
CC(=O)N1C(=O)C(=C2C=C(C)OC(C)=C2)c2ccccc21	13%	x	14%	x	103	10µM*
CCCOc1cccc(C2c3c(-c4ccccc4O)n[nH]c3C(=O)N2Cc2ccco2)c1 (stereo unspecified)	-20%	-13%[7.34 µM]	14%	-16%[7.34 µM]	-72*	x
Cc1ccc(C)c(C(C)NC(=O)c2ccc(Br)o2)c1 (stereo unspecified)	-21%	-19%	35µM*	-8%	-15	-9%
COc1cccc(-c2nn(C)c3sc(C(=O)N4CCN(c5ccccn5)CC4)cc23)c1	u	u	-2%	u	x	10µM*
CCOC(=O)c1ccc(NC(=O)c2cc3c(s2)CCC3)cc1	6%	2%	5%	15%	-5	7.9µM*
CCc1ccc(CNC(=O)c2ccc(CSc3nc4ccncc4n3Cc3ccccc3)cc2)cc1	-13%	-25%	-3%	-2%	-17	x
COc1ccc(C(=O)Cn2c(C)nc([N+](=O)[O-])c2Br)cc1	u	7.9µM*	2.5µM*	3.5µM*	13	u
